# NPC1 promoter act – NPC1 promoter activation; Potency, µM (series often up to 9.22 µM), actives largely listed as activators; AID 485313; Huh7 NPC1 promoter luciferase reporter, 24 h; 320,000 compounds, 2.4% hits; note: nearly all actives have a fitted effect of over 60% in size
#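 In 1536-well qHTS, Huh7 cells harboring an NPC1 promoter–luciferase construct received compound for 24 h; activation was quantified by luminescence following luciferase reagent addition.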
# ELG1 genotox – induces genotoxicity in HEK293T cells with luciferase-tagged ELG1; HEK293T ELG1-luciferase reporter, luminescence, 16 h; Potency, µM (top dose mostly 46 µM), hits mostly activators; 330,000 compounds, 1.3% hits; AID 504466; note: nearly all actives have a fitted effect of over 60% in size
#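 Genotoxicity was scored as increased ELG1-luciferase reporter signal, measured by ONE-Glo luminescence (30 min, room temperature). Compound or vehicle exposure of the HEK293T reporter cells lasted 16 hr at 37°C.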
# Luc counter – counter-screen: inhibitors of Kinase-Glo firefly luciferase | AID 1379 | Kinase-Glo luciferase, ATP luminescence, 8 min | Potency, µM (series often up to 38.3 µM), actives largely listed as inhibitors | Q27757 | 200,000 compounds, 0.28% hits; note: nearly all actives have a fitted effect of over 60% in size
#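 Compound is pinned into ATP-containing buffer (10 uM ATP, imidazole pH 7.2, 7 mM MgCl2). Kinase-Glo luciferase reagent is then added. Light output is recorded following an 8-min room-temperature incubation.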
# Rab9 prom act – activates the Rab9 promoter; Huh7 Rab9 promoter-luciferase reporter, luminescence, 24 h; Potency, µM (doses to about 9.22 µM), hits mostly activators; 320,000 compounds, 2.8% hits; note: nearly all actives have a fitted effect of over 60% in size
#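 Luminescence from Amplite-detected luciferase (10 minutes, ambient) reports Rab9 promoter activation. Before that, stable Rab9-luciferase Huh7 cells (1500/well, reduced-serum OP-MEM I plus 10% FBS) were exposed to compound for 24 hours at 37C.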
# FLuc counter – counter-screen for miR-21 project: firefly luciferase inhibitors or activators; P08659; purified FLuc, Km substrates, luminescence inhibition; Potency, µM (titrated, usually from 57.5 µM), actives largely listed as inhibitors; 360,000 compounds, 6.9% hits; note: nearly all actives have a fitted effect of over 55% in size
# Target sequence (P08659 whole entry, looked up): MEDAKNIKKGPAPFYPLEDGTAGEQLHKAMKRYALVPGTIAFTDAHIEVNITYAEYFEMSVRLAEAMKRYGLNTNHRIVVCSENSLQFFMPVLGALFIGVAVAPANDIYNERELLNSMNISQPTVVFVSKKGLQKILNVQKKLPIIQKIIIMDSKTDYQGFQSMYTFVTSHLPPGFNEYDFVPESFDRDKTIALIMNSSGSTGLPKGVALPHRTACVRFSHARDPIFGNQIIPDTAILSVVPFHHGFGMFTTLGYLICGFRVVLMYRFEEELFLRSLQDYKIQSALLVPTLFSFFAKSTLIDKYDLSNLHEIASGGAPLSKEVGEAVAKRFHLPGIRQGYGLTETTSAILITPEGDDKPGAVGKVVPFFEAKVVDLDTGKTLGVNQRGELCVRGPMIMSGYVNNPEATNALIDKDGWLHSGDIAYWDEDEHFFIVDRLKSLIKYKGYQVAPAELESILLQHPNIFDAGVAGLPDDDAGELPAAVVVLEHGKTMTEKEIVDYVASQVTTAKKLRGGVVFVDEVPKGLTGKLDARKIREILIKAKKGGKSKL
#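 Biochemical qHTS of compounds, final roughly 60 µM downward over six points, against 10 nM purified firefly luciferase using Km concentrations of substrates (10 uM D-luciferin, 10 uM ATP) in Tris acetate pH 7.5 buffer; luminescence output.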
# SMN2 splice up – enhancers of SMN2 splice variant expression; 210,000 compounds, 2.8% hits; Potency, µM (top dose mostly 46.1 µM), hits mostly activators; AID 1458; HEK293 SMN2-luciferase splicing reporter, luminescence, 30-36 h; note: nearly all actives have a fitted effect of over 55% in size
#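 HEK293 cells carry an SMN2 minigene-luciferase reporter in which exon 7 inclusion puts luciferase in frame. Cells were seeded at 2000 cells/well, attached for 10-12 hours, then exposed to compounds for 30-36 hours at 37C before ONE-Glo luminescence.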
# A number is an active result; . = inactive; ? = inconclusive; / = no result shown; [ ] = another dose, or the depositor's remark. Shown are actives, neighbours in structure and some others; about 7.5% of the full set was active somewhere. Calls come from the whole dose curve; as a rule, active = well fitted curve in the direction sought with a large enough effect; inconclusive = small, poorly fitted or top-dose-only effect, or another doubt; inactive = no such curve, though single readings can be large; an effect the other way counts as inactive or inconclusive.
SMILES,NPC1 promoter act,ELG1 genotox,Luc counter,Rab9 prom act,FLuc counter,SMN2 splice up
O=C(Nc1ccc(Br)cc1F)c1cccnc1,.,.,.,.,?,.
O=C(Nc1scc(-c2ccccc2)c1C(=O)O)c1ccc(F)cc1,.,.,/,?,12µM,/
CC1Cc2cc(/C(O)=C3/C(=O)C(=O)N(CCCn4ccnc4)C3c3ccco3)ccc2O1 (stereo not given),?,?,.,2.82µM,15.1µM,.
CC(=C\c1ccccc1)/C=C1/SC(=O)N(CCCC(=O)Nc2ccc(C(=O)O)cc2)C1=O,.,?,.,.,17µM,.
O=C1OCCC1Sc1nnc(-c2ccc3c(c2)OCO3)o1 (stereo not given),.,.,.,.,9.5µM,.
C=C1C=C(C(F)F)n2ncc(C(=O)NCCc3ccc(OC)c(OC)c3)c2N1,/,/,/,/,.,/
CCOC(=O)c1c(NC(C)=O)c2c3c(sc2n1Cc1cc(C)ccc1C)CCCC3,/,/,/,/,.,.
Cc1nc2c(ccc3nc(NC(=O)c4ccc5c(c4)OCCO5)sc32)s1,0.316µM,?,.,0.708µM,0.213µM,?
CCC(=O)NC1=C(NC(C)c2ccccc2)C(=O)c2ccccc2C1=O (stereo not given),.,.,.,.,.,.
CC(C)c1cc(C(=O)N/N=C/c2c[nH]c3ccccc23)n[nH]1,.,.,/,.,24µM,/
Cc1ccc(C(=O)CSc2nsc(C)c2C#N)cc1,3.5µM,?,.,3.2µM,11µM,13µM
CCN(CC)c1ccc(C=Nc2cc(C)ccc2C)c(O)c1,.,.,.,.,1.69µM,?
COc1ccc(CN2C(=O)N(c3cccc(C)c3)C(=O)C2CC(=O)Nc2ccc(F)cc2)cc1OC (stereo not given),/,/,/,/,.,.
O=C(Nc1ccc2nc(C3CC3)n(Cc3ccc(F)cc3)c(=O)c2c1)c1ccco1,.,.,.,.,.,?
COc1ccc(/C=C2\SC(=S)N(CCC(=O)Nc3cccc(C(=O)O)c3)C2=O)cc1,.,.,/,.,5.4µM,/
O=c1ccc2cc3c(-c4ccccc4)coc3cc2o1,.,.,/,.,19µM,/
COc1cc(-c2nc3cnccn3c2Nc2ccccc2)ccc1O,.,.,.,.,.,14.1µM
Fc1ccc(-c2nnc(Cc3ccc(Cl)cc3)o2)cc1,?,?,/,.,16.9µM,/
CCn1c(COc2cccc(C)c2)nc2ccccc21,.,.,.,.,?,.
Cc1ccc(C)c(NC(=O)c2cnn(-c3ccccc3)c2C)c1,.,.,/,?,21µM,/
C=CCn1c(SCC(=O)Nc2ccccc2C)nnc1-c1ccncc1,.,.,.,.,.,.
Cc1nn(-c2ccccc2)c2sc(C(=O)N3CCCCC3)cc12,/,/,.,/,19µM,?
Cc1onc(-c2ccccc2)c1C(=O)Nc1ccc(Cl)c(S(=O)(=O)N2CCOCC2)c1,.,.,/,.,/,/
COc1ccc(C(=O)/C=C(\C)Nc2ccc3c(c2)OCO3)cc1,3.2µM,?,.,2.2µM,4.8µM,?
COc1cc(/C=C(\C#N)c2nc3ccccc3o2)ccc1O,.,?,/,.,7.6µM,/
SMILES,NPC1 promoter act,ELG1 genotox,Luc counter,Rab9 prom act,FLuc counter,SMN2 splice up
O=c1/c(=C/c2ccc([N+](=O)[O-])cc2)sc2n1CCCN=2,2.82µM,?,.,3.55µM,?,.
COc1cc(/C=C2\SC(=S)N(NC(=O)c3cccc(O)c3)C2=O)ccc1O,.,.,/,.,11µM,/
Cc1ccc(-c2nn(-c3ccccc3)cc2/C=N/NC(=O)c2ccc(Br)o2)cc1,.,.,.,.,11µM,.
CCc1ccc(S(=O)(=O)Nc2cccc(-c3ccc(N4CCC(C)CC4)nn3)c2)s1,/,/,/,/,1.3µM,/
O=C(Cc1csc2nc(-c3ccc(F)cc3)cn12)NCc1ccccc1,/,/,/,/,.,/
COc1cccc(C(=O)NNC(=S)NC2CCCCC2)c1,?,.,.,2.2µM,?,?
O=c1oc(-c2cc3ccccc3o2)nc2sc3c(c12)CCCC3,?,.,.,?,2.39µM,?
N#Cc1cccc(-c2nnc(SCc3ccccc3C#N)o2)c1,?,?,.,?,?,?
O=S1(=O)N=C(N=Nc2c(O)[nH]c3ccccc23)c2ccccc21,.,.,.,.,?,.
Clc1nssc1=Nc1ccccc1,.,.,.,.,21µM,.
CN(C(=S)NC(=O)C1CC1)c1ccc(O)cc1,.,.,/,.,.,/
O=C(Nc1ccccc1C(F)(F)F)c1cc(-c2ccccc2O)on1,?,.,.,4µM,.,?
Cc1ccc(-c2cc(N)n(-c3ccc(C)cc3)n2)cc1,2.5µM,?,.,3.5µM,13µM,?
CC1CCc2c(C(=O)NCc3ccccn3)csc2C1 (stereo not given),?,?,.,.,21µM,?
COc1ccc(C(=O)N/N=C(\C)CC(=O)Nc2ccc3ccccc3c2)c(OC)c1,.,.,/,.,.,/
Cc1cc(C)c2oc(C(=O)Nc3c(C)n(C)n(-c4ccccc4)c3=O)cc(=O)c2c1,/,/,/,/,.,.
N#CCCN(C(=O)COC(=O)CCN=C1NS(=O)(=O)c2ccccc21)c1ccc(F)cc1,.,.,/,.,.,/
COc1cccc(NC(=O)COC(=O)c2cc(=O)c3ccccc3o2)c1,.,.,/,.,.,/
Cc1c(Cl)cccc1NC(=O)c1cccc(NC(=O)CCC(=O)O)c1,.,.,.,.,.,.
Cc1cccc(/C=N\N=C\c2cccc(C)c2)c1,?,.,/,.,8.5µM,/
O=C(Nc1ccc2nc(-c3ccc4nc[nH]c4c3)[nH]c2c1)c1cccs1,.,.,.,.,21.3µM,.
CSc1nsc(SCC(=O)Nc2ccc3c(c2)OCCO3)n1,.,10µM,.,.,21µM,22µM
CCOc1ccc(NC(=O)Nc2nnc(N3CCCCC3C)s2)cc1 (stereo not given),/,/,/,/,.,/
CCN(CC)c1ccc(C=Nc2ccc(OC)c(S(=O)(=O)N3CCOCC3)c2)c(O)c1,.,.,/,.,?,/
COc1ccc(C(=O)n2nc(-c3ccc(Cl)cc3)nc2NCc2ccco2)cc1,/,/,/,/,.,.
SMILES,NPC1 promoter act,ELG1 genotox,Luc counter,Rab9 prom act,FLuc counter,SMN2 splice up
COC(=O)Nc1c(-c2ccccc2)nc2ccc(Cl)cn12,.,.,/,.,.,/
O=C(NC1CC1)c1cc2c(s1)-c1ccccc1OC2,.,?,.,.,12µM,.
Cc1cc(C)cc(NC(=O)NC(C)C2CCCO2)c1 (stereo not given),.,.,.,.,?,/
COc1ccc(CCC(=O)NNC(=O)Cn2nc(C)cc2C)cc1,.,.,/,.,.,/
COc1ccc(CNC(=O)c2cc3ccccc3oc2=O)cc1,.,.,/,.,?,/
Cc1ccc2nc(-c3ccccc3)cc(C(=O)NCC(c3ccco3)N(C)C)c2c1 (stereo not given),.,.,/,.,?,/
O=C(O)/C=C/C(=O)Nc1cccc2cccnc12,.,.,/,.,?,/
CCCOP(=O)(c1ccc(N(C)C)cc1)C(O)c1ccc(Cl)cc1 (stereo not given),.,.,/,.,.,/
CCOC(=O)Cc1csc(NC(=O)/C=C/c2ccco2)n1,.,.,/,.,10.7µM,/

# High-throughput results: PubChem, National Center for Advancing Translational Sciences (NCATS)
